# Inconclusive results are not listed. A call without a number means that no potency is given here. A number with no mark means an inactive call. Active and inactive are the calls of the source. The call rests on the fitted dose curve; in most records, active means well fitted curve in the direction sought with a large enough effect; inconclusive means small, poorly fitted or top-dose-only effect, or another doubt; inactive means no such curve, though single readings can be large; an effect the other way counts as inactive or inconclusive.
# Legend:
# NIH3T3 [1] = assay: Cytotoxic Profiling of Annotated Libraries Using Quantitative High-Throughput Screening (AID 1296008); conditions: Five cell lines viability, CellTiter-Glo ATP luminescence, 48-72 h; max response: hits give low values; further: nearly all actives have a fitted effect of over 60% in size
# In short: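 Cytotoxicity was measured as CellTiter-Glo ATP luminescence, read after 10 min at room temperature. Compound treatment of the cells lasted 48 or 72 hr at 37 degrees Celsius in a qHTS format.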
# MCC-13 = assay: qHTS assay to identify novel small-molecules to repurpose for Merkel cell carcinoma treatment (AID 1296009); conditions: MCC and control cell lines, CellTiter-Glo viability, 72 h; series mostly up to 46 µM; further: nearly all actives have a fitted effect of over 60% in size
# In short: (§1)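 Cell viability measured by CellTiter-Glo following 72 hr compound treatment at 37 degree celsius, with NPC and MIPE libraries tested in 8- and 11-point concentration series.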
# MCC-26 = assay: as above; conditions: MCC and control cell lines, CellTiter-Glo viability, 72 h; series mostly up to 46 µM
# In short: as §1
# MKL-1 = assay: as above; conditions: MCC and control cell lines, CellTiter-Glo viability, 72 h; series mostly up to 46 µM
# In short: as §1
# UISO = assay: as above; conditions: MCC and control cell lines, CellTiter-Glo viability, 72 h; series mostly up to 46 µM
# In short: as §1
# C33A = assay: Primary qHTS to identify gynecologic anti-cancer compounds using libraries of approved drugs and bioactive compounds (AID 1345084); conditions: Gynecologic cancer cell panel viability, ATPlite luminescence, 48 h; series mostly up to 57.5 µM; further: nearly all actives have a fitted effect of over 55% in size
# In short: (§2)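 ATP-based viability (ATPlite), 1,000 cells/well, 16 h pre-incubation, 48 h compound at 37 C, 5% CO2, 15 min RT before read.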
# CAOV3 = assay: as above; conditions: Gynecologic cancer cell panel viability, ATPlite luminescence, 48 h; series mostly up to 57.5 µM
# In short: as §2
# CASKI = assay: as above; conditions: Gynecologic cancer cell panel viability, ATPlite luminescence, 48 h; series mostly up to 57.5 µM
# In short: as §2
# Es-2 = assay: as above; conditions: Gynecologic cancer cell panel viability, ATPlite luminescence, 48 h; series mostly up to 57.5 µM
# In short: as §2
# HeLa = assay: as above; conditions: Gynecologic cancer cell panel viability, ATPlite luminescence, 48 h; series mostly up to 57.5 µM
# In short: as §2
# Hek293T = assay: as above; conditions: Gynecologic cancer cell panel viability, ATPlite luminescence, 48 h, control line for the selectivity index; series mostly up to 57.5 µM
# In short: as §2
# JEG-3 = assay: as above; conditions: Gynecologic cancer cell panel viability, ATPlite luminescence, 48 h; series mostly up to 57.5 µM
# In short: as §2
# OV90 = assay: as above; conditions: Gynecologic cancer cell panel viability, ATPlite luminescence, 48 h; series mostly up to 57.5 µM
# In short: as §2
# PA-1 = assay: as above; conditions: Gynecologic cancer cell panel viability, ATPlite luminescence, 48 h; series mostly up to 57.5 µM
# In short: as §2
# SKOV3 = assay: as above; conditions: Gynecologic cancer cell panel viability, ATPlite luminescence, 48 h; series mostly up to 57.5 µM
# In short: as §2
# MKL-2 = assay: qHTS assay to identify novel small-molecules to repurpose for Merkel cell carcinoma treatment (AID 1296009); conditions: MCC and control cell lines, CellTiter-Glo viability, 72 h; series mostly up to 46 µM; further: nearly all actives have a fitted effect of over 60% in size
# In short: as §1
# NIH3T3 [2] = assay: as above; conditions: MCC and control cell lines, CellTiter-Glo viability, 72 h; at 44.8 µM (top of the series) unless noted
# In short: as §1
# WaGa = assay: as above; conditions: MCC and control cell lines, CellTiter-Glo viability, 72 h; series mostly up to 46 µM
# In short: as §1
# Potency means the concentration at half of the fitted maximal effect.
smiles,measurement,setting,value
C=C1C[C@H]2[C@@H]3C=C(C)C4=CC(=O)CC[C@]4(C)[C@H]3CC[C@]2(C)[C@@]1(OC(C)=O)C(C)=O,max response,NIH3T3 [1],-3.66%
same,Potency,MCC-13,inactive
same,Potency,MCC-26,inactive
same,Potency,MKL-1,inactive
same,Potency,UISO,inactive
same,Potency,C33A,inactive
same,Potency,CAOV3,inactive
same,Potency,CASKI,inactive
same,Potency,Es-2,inactive
same,Potency,HeLa,inactive
same,Potency,Hek293T,inactive
same,Potency,JEG-3,inactive
same,Potency,OV90,inactive
same,Potency,PA-1,inactive
same,Potency,SKOV3,inactive
CC(=O)Nc1c(I)cc(I)c(C(=O)O)c1I,outcome,NIH3T3 [1],inactive
same,Potency,MCC-13,inactive
same,Potency,MKL-1,inactive
same,Potency,MKL-2,inactive
same,outcome,NIH3T3 [2],inactive
same,Potency,UISO,inactive
same,Potency,WaGa,inactive
same,Potency,C33A,inactive
same,Potency,CAOV3,inactive
same,Potency,CASKI,inactive
same,Potency,Es-2,inactive
same,Potency,HeLa,inactive
same,Potency,Hek293T,inactive
same,Potency,JEG-3,inactive
same,Potency,OV90,inactive
same,Potency,PA-1,inactive
same,Potency,SKOV3,inactive
O=C(Nc1ccc(Cl)c(Cl)c1)C1CC1,max response,NIH3T3 [1],-1.64%
same,Potency,MCC-13,inactive
same,Potency,MCC-26,inactive
same,Potency,MKL-1,inactive
same,Potency,MKL-2,inactive
same,Potency,UISO,inactive
same,Potency,WaGa,inactive
same,Potency,C33A,inactive
same,Potency,CAOV3,inactive
same,Potency,CASKI,inactive
same,Potency,Es-2,inactive
same,Potency,HeLa,inactive
same,Potency,Hek293T,inactive
same,Potency,JEG-3,inactive
same,Potency,OV90,inactive
same,Potency,PA-1,inactive
same,Potency,SKOV3,inactive
Cc1cc(=O)n(-c2ccccc2)n1C,max response,NIH3T3 [1],-41.4%
same,Potency,MCC-13,inactive
same,Potency,MKL-1,inactive
same,Potency,MKL-2,inactive
same,Potency,UISO,inactive
same,Potency,WaGa,inactive
same,Potency,C33A,inactive
same,Potency,CAOV3,inactive
same,Potency,CASKI,inactive
same,Potency,Es-2,inactive
same,Potency,HeLa,inactive
same,Potency,Hek293T,inactive
same,Potency,JEG-3,inactive
same,Potency,OV90,inactive
same,Potency,PA-1,inactive
same,Potency,SKOV3,inactive
CCn1cc(C(=O)O)c(=O)c2cnc(N3CCCC3)nc21,max response,NIH3T3 [1],-2.06%
same,"activity change, negative = cytotoxicity",MCC-13,5.05% [at 9.22 µM]
same,"activity change, negative = cytotoxicity",MCC-26,-5.4% [at 9.22 µM]
same,"activity change, negative = cytotoxicity",MKL-1,1.32% [at 9.22 µM]
same,"activity change, negative = cytotoxicity",MKL-2,14.9% [at 9.22 µM]
same,"activity change, negative = cytotoxicity",UISO,12.1% [at 9.22 µM]
same,"activity change, negative = cytotoxicity",WaGa,0.34% [at 9.22 µM]
same,"activity change, negative = cytotoxicity",C33A,-2.2% [at 11.6 µM]
same,"activity change, negative = cytotoxicity",CAOV3,-1.93% [at 11.6 µM]
same,"activity change, negative = cytotoxicity",CASKI,15.2% [at 11.6 µM]
same,"activity change, negative = cytotoxicity",Es-2,0.873% [at 11.6 µM]
same,"activity change, negative = cytotoxicity",HeLa,-17.6% [at 11.6 µM]
same,"activity change, negative = cytotoxicity",Hek293T,1.62% [at 11.6 µM]
same,"activity change, negative = cytotoxicity",JEG-3,-0.757% [at 11.6 µM]
same,"activity change, negative = cytotoxicity",OV90,-1.88% [at 11.6 µM]
same,"activity change, negative = cytotoxicity",PA-1,3.4% [at 11.6 µM]
same,"activity change, negative = cytotoxicity",SKOV3,27% [at 11.6 µM]
CCOc1ccc(NC(=O)CC(C)O)cc1 (configuration not stated),max response,NIH3T3 [1],4.45%
same,Potency,MCC-13,inactive
same,Potency,MCC-26,inactive
same,Potency,MKL-1,inactive
same,Potency,MKL-2,inactive
same,Potency,UISO,inactive
same,Potency,WaGa,inactive
same,Potency,C33A,inactive
same,Potency,CAOV3,inactive
same,Potency,CASKI,inactive
same,Potency,Es-2,inactive
same,Potency,HeLa,inactive
same,Potency,Hek293T,inactive
same,Potency,JEG-3,inactive
same,Potency,OV90,inactive
same,Potency,PA-1,inactive
same,Potency,SKOV3,inactive
O=C(Nc1ccc(Oc2ccc(Cl)cc2)c(Cl)c1)c1cc(I)cc(I)c1O,max response,NIH3T3 [1],0.252%
same,Potency,MCC-13,inactive
same,Potency,MKL-1,inactive
same,Potency,MKL-2,inactive
same,Potency,UISO,inactive
same,Potency,WaGa,inactive
same,Potency,C33A,inactive
same,Potency,CAOV3,inactive
same,Potency,CASKI,inactive
same,Potency,Es-2,inactive
same,Potency,HeLa,inactive
same,Potency,Hek293T,inactive
same,Potency,JEG-3,inactive
same,Potency,PA-1,inactive
same,Potency,SKOV3,inactive
C[C@@H]1C[C@H]2[C@@H]3CCC4=CC(=O)C=C[C@]4(C)[C@@]3(F)[C@@H](O)C[C@]2(C)[C@H]1C(=O)CO,max response,NIH3T3 [1],-2.44%
same,Potency,MCC-13,inactive
same,Potency,MCC-26,inactive
same,Potency,MKL-1,inactive
same,Potency,MKL-2,inactive
same,Potency,UISO,inactive
same,Potency,WaGa,inactive
same,Potency,C33A,inactive
same,Potency,CAOV3,inactive
same,Potency,CASKI,inactive
same,Potency,Es-2,inactive
same,Potency,HeLa,inactive
same,Potency,Hek293T,inactive
same,Potency,JEG-3,inactive
same,Potency,OV90,inactive
same,Potency,PA-1,inactive
same,Potency,SKOV3,inactive
CCCCCCCCCCCCCCCCCC(=O)OCC(O)CO (configuration not stated),max response,NIH3T3 [1],1.82%
same,Potency,MCC-13,inactive
same,Potency,MCC-26,inactive
same,Potency,MKL-1,inactive
same,Potency,MKL-2,inactive
same,Potency,UISO,inactive
same,Potency,WaGa,inactive
same,Potency,C33A,inactive
same,Potency,CAOV3,inactive
same,Potency,CASKI,inactive
same,Potency,Es-2,inactive
same,Potency,HeLa,inactive
same,Potency,Hek293T,inactive
same,Potency,JEG-3,inactive
same,Potency,OV90,inactive
same,Potency,SKOV3,inactive
O=C(COc1ccc(Cl)cc1)N1CCN(Cc2ccc3c(c2)OCO3)CC1,max response,NIH3T3 [1],0.953%
same,Potency,MCC-13,inactive
same,Potency,MCC-26,inactive
same,Potency,MKL-1,inactive
same,Potency,UISO,inactive
same,Potency,C33A,inactive
same,Potency,CAOV3,inactive
same,Potency,CASKI,inactive
same,Potency,Es-2,inactive
same,Potency,HeLa,inactive
same,Potency,Hek293T,inactive
same,Potency,JEG-3,inactive
same,Potency,OV90,inactive
same,Potency,PA-1,inactive
same,Potency,SKOV3,inactive
C[C@@H](CN(C)C)CN1c2ccccc2Sc2ccccc21,max response,NIH3T3 [1],-1.51%
same,Potency,MCC-13,inactive
same,Potency,MCC-26,inactive
same,Potency,MKL-2,23.7 µM (active)
same,Potency,UISO,inactive
same,Potency,WaGa,inactive
same,Potency,C33A,inactive
same,Potency,CAOV3,inactive
same,Potency,CASKI,inactive
same,Potency,Es-2,inactive
same,Potency,HeLa,inactive
same,Potency,Hek293T,inactive
same,Potency,JEG-3,inactive
same,Potency,PA-1,inactive
same,Potency,SKOV3,17.8 µM (active)
CN=C(NC#N)NCCSCc1csc(N=C(N)N)n1,max response,NIH3T3 [1],4.93%
same,Potency,MCC-13,inactive
same,Potency,MKL-1,inactive
same,Potency,MKL-2,inactive
same,Potency,UISO,inactive
same,Potency,WaGa,inactive
same,Potency,C33A,inactive
same,Potency,CAOV3,inactive
same,Potency,CASKI,inactive
same,Potency,Es-2,inactive
same,Potency,HeLa,inactive
same,Potency,JEG-3,inactive
same,Potency,OV90,inactive
same,Potency,PA-1,inactive
same,Potency,SKOV3,inactive
OC[C@H]1O[C@@H](n2cnc3c(=S)nc[nH]c32)[C@H](O)[C@@H]1O,Potency,NIH3T3 [1],1.88 µM (active)
same,Potency,MCC-13,2.11 µM (active)
same,Potency,MCC-26,inactive
same,Potency,MKL-2,inactive
same,Potency,WaGa,0.237 µM (active)
same,Potency,C33A,7.94 µM (active)
same,Potency,CAOV3,inactive
same,Potency,CASKI,2.24 µM (active)
same,Potency,Es-2,3.55 µM (active)
same,Potency,HeLa,3.16 µM (active)
same,Potency,Hek293T,10 µM (active)
same,Potency,JEG-3,2.51 µM (active)
same,Potency,OV90,8.91 µM (active)
same,Potency,PA-1,5.01 µM (active)
same,Potency,SKOV3,inactive

# Reference: PubChem BioAssay (NCATS)
